# CHX counter = counter-screen hit for Shiga toxin inhibitors, cycloheximide; cell reporter, cycloheximide protein synthesis inhibition counterscreen; max response, %; actives 12% (n = 300,000); in the data active means max response mostly above about 13%, no sharp cut-off; inactive means mostly below about 14%; further: read at 38.3 µM for the half of the compounds with a filed dose; 0% is about no effect
# AmpC no deterg = blocks E. coli AmpC beta-lactamase in detergent-free assay; Potency, µM (doses to about 57.1 µM), inactives show top-dose activity change, negative = inhibition, usual class: inhibitors; AmpC nitrocefin hydrolysis, absorbance 480 nm, 0.0001% Triton; actives 0.52% (n = 330,000);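 further: potency means the concentration at half of the fitted maximal effect; plate controls were no compound for no effect and no enzyme for full effect; nearly all actives have a fitted effect of over 20% in size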
# Target sequence (P00811 whole entry, looked up): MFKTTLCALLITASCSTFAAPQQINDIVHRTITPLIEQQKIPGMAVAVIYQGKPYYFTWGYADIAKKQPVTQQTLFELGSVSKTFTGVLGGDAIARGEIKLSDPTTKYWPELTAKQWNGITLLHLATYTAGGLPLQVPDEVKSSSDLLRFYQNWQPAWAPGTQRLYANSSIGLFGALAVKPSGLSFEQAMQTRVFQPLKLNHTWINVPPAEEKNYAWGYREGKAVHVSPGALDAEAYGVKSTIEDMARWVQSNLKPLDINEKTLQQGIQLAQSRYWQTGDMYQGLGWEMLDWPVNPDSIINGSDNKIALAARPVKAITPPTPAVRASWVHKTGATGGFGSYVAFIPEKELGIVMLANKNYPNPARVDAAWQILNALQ
#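 AmpC (5.3 nM in the dispensed reagent) in 20 mM phosphate pH 7.0 with 0.01% (detergent screen) or 0.0001% Triton X-100 was preincubated with compounds for 15 min at room temperature. Nitrocefin was then added from an 800 uM solution, and hydrolysis was followed at 480 nm.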
# SARS PLP yeast = inhibitors of SARS-CoV papain-like protease in yeast. S. cerevisiae expressing SARS-CoV PLpro, growth rescue. Potency, µM (titrated, usually from 32.9 µM), for the others: at the highest dose activity, positive = growth rescue, most hits filed as activators. actives 0.19% (n = 330,000); calls by dose curve; further: potency means the concentration at half of the fitted maximal effect; 0% is about no effect; nearly all actives have a fitted effect of over 55% in size
# AMA1-RON2 inh = AMA1-RON2 (P. falciparum) interaction inhibition; AID 720542; actives 0.2% (n = 360,000); Potency, µM (top dose mostly 58.2 µM), for inactives: at the top dose activity change, negative = inhibition, most hits filed as inhibitors; AlphaScreen AMA1-biotinylated RON2 peptide binding;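 further: potency means the concentration at half of the fitted maximal effect; 0% = vehicle wells and -100% = peptide control; nearly all actives have a fitted effect of over 45% in size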
#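 AMA1 (3D7) with his tag at 25 nM final met compounds first, then biotinylated RON2 peptide at 25 nM; detection used donor plus acceptor beads, 10 µg/mL apiece, read by AlphaScreen after 30 min at room temperature.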
# AmpC detergent = AmpC beta-lactamase inhibition with detergent present. AmpC hydrolysis of nitrocefin, absorbance 480 nm, 0.01% Triton. Potency, µM (series often up to 114 µM), for inactives: at the highest dose activity change, negative = inhibition, usual class: inhibitors. actives 0.041% (n = 370,000). AID 485294;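 further: potency means the concentration at half of the fitted maximal effect; 0% = no-compound wells and -100% = no-enzyme wells; nearly all actives have a fitted effect of over 25% in size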
#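 AmpC (5.3 nM in the dispensed reagent) in 20 mM phosphate pH 7.0 with 0.01% (detergent screen) or 0.0001% Triton X-100 was preincubated with compounds for 15 min at room temperature. Nitrocefin was then added from an 800 uM solution, and hydrolysis was followed at 480 nm.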
# Shiga toxin inh = blocks Shiga toxin action in Vero cells; Vero cells, Shiga toxin protein synthesis inhibition reporter; AID 2315; inhibition, % at 38.7 µM; actives 9.2% (n = 290,000); in the data active means inhibition mostly above about 28%, no sharp cut-off; inactive means mostly below about 43%; further: 0% is about no effect
# Numbers without * were called inactive; ? = inconclusive; nt = no result shown; [ ] = dose if it differs, or a comment. This is one part of a sample in which hits are shown more often than they occur. Unless noted, the call rests on the fitted dose curve; in most records, active means well fitted curve in the direction sought with a large enough effect; inconclusive means small, poorly fitted or top-dose-only effect, or another doubt; inactive means no such curve, though single readings can be large; an effect the other way counts as inactive or inconclusive.
SMILES,CHX counter,AmpC no deterg,SARS PLP yeast,AMA1-RON2 inh,AmpC detergent,Shiga toxin inh
O=C(Nc1cccc(S(=O)(=O)N2CCCCC2)c1)c1cc2ccccc2o1,nt,-34%,1%,1%,6%,nt
CCOc1ccc(C(=O)NCC(=O)OCc2csc(-c3ccccc3)n2)cc1,15,-15%,-24%,8%,?,3
O=C(Nc1ccc(OC(F)(F)F)cc1)c1ccc2ccccc2n1,42*,-15%,-2%,-5%,-2%,55
COc1ccc2nc(NC(=O)c3cc(C)oc3C)sc2c1,18*,-14%,-33%,91%,-6%,36*
c1cnc2c(-c3cccc4nccn34)cccc2c1,nt,nt,nt,11%,nt,nt
COc1ccc(/C=N/Nc2cn[nH]c(=O)c2Cl)cc1,29*,-32%,1%,-8%,-14%,60
COCCNc1oc(-c2ccc(C)cc2)nc1C#N,23*,-8%,-4%,-6%,0%,66
Cc1ccc(C)c(NC(=O)/C(C#N)=C/c2ccc[nH]2)c1,33*,82%,-3%,-7%,-10%,11
CN(C(=O)COc1ccccc1C(=O)NCCc1ccccc1)c1ccccc1,30*,-10%,-2%,-2%,?,70*
COc1ccc(-c2noc(C3CCCN(C(=O)c4cccc(F)c4)C3)n2)cc1 (configuration not stated),-2,44%,-5%,-3%,?,nt
CN(/N=C/c1ccc([N+](=O)[O-])o1)c1ccccc1,33*,-23%,-12%,13µM*,4%,42
CCN(C(=O)Cn1nc(Cc2ccncc2)c2ccccc2c1=O)c1cccc(C(F)(F)F)c1,nt,nt,nt,nt,11%,nt
O=C(NC(=S)Nc1ccc(Cc2ccncc2)cc1)c1ccc(F)cc1,18*,-22%,-4%,54%,-14%,27
CCCNC(=O)Nc1ccc(C(F)(F)F)cc1,18*,-22%,-3%,-1%,5%,43*
O=C1Nc2ccccc2C1c1ncc(C(F)(F)F)cc1Cl (configuration not stated),-3,-24%,1%,-8%,-8%,-4
COc1ccc(CCNc2ncnc3c2cnn3-c2ccc(F)cc2)cc1,nt,nt,nt,nt,-3%,nt
CCCn1cnc2cc(NC(=O)c3cc(OC)c(OC)c(OC)c3)ccc21,nt,nt,nt,nt,3%,nt
O=C(NCCCn1ccnc1)c1cc(-c2cccc(O)c2)on1,31*,-13%,0%,-2%,-7%,74*
COc1cc(C)ccc1S(=O)(=O)NC(=O)C1(C)CCN1C(=O)Cc1ccc(Cl)cc1Cl (configuration not stated),nt,nt,nt,3%,nt,nt
COc1ccc2nc(NC(=O)c3cc(S(=O)(=O)N4CCOCC4)ccc3C)sc2c1,1,39%,-7%,-1%,-2%,-6
Cc1c(Cl)c(C(=O)NNC(=S)Nc2ccccc2)nn1C,31*,-9%,-4%,51%,2%,64*
Cc1ccc(C)c(NCC(=O)c2ccc(Cl)cc2)c1,-2,-22%,-2%,-3%,4%,11
CCOC(=O)/C(C#N)=C/N=c1ccc(C)cn1C,51*,-1%,0%,-2%,11%,68*
COc1ccc(-c2csc(NC(=O)Cc3ccccc3F)n2)c(OC)c1,14*,-35%,-5%,-21%,2%,38
C/C(=N\NC(=O)OC(C)(C)C)c1cccc([N+](=O)[O-])c1,11,-25%,1%,4%,6%,29*
N#Cc1c(N)nc(SCC(=O)OCc2ccccc2)c(C#N)c1-c1ccco1,-3,-28%,0%,3%,?,-3
O=C(/C=C/NNC(=O)c1cccc(Br)c1)c1cccc(Br)c1,2,-33%,-6%,29%,-5%,50
COc1cc(CC(NC(C)=O)C(=O)NC2CCN(C(=O)Nc3ccc(C)cc3)CC2)cc(OC)c1 (configuration not stated),-3,50%,0%,2%,5%,9
